Bioassay records (PubChem)
KB-V1 MDR tox: kills drug-selected multidrug resistant KB-V1 cells; Potency, µM (series often up to 46.1 µM), actives largely listed as cytotoxic; KB-V1 MDR cells viability, CellTiter-Glo, 72 h; hit rate 3.4% among 400,000; AID 1347076; note: nearly all actives have a fitted effect of over 60% in size
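Cytotoxicity via CellTiter-Glo luminescence after 72 h compound exposure at 37 degrees C. Cells: drug-selected KB-V1 line, DMEM phenol-red free plus 10% FBS. Compounds tested at multiple concentrations; normalized data fitted to concentration-effect curves.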
TDP1 cell CPT: DT40-hTDP1 cell growth loss with CPT. hit rate 12% among 420,000. chicken DT40 Tdp1-/-;hTDP1 cells + 20 nM CPT, ATP luminescence, 48 h. Potency, µM (top dose mostly 46.2 µM), most hits filed as inhibitors; note: nearly all actives have a fitted effect of over 55% in size
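Cell growth measured by CellTiter-Glo luminescence after a minimum 48 h, 37 C compound exposure with 20 nM CPT in Tdp1-knockout DT40 cells stably expressing hTDP1, seeded 400/well; qHTS titration format.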
KB-3-1 tox: kills parental KB-3-1 adenocarcinoma cells; KB-3-1 viability, CellTiter-Glo ATP luminescence, 72 h; Potency, µM (series often up to 46.1 µM), most hits filed as cytotoxic; hit rate 1.4% among 400,000; note: nearly all actives have a fitted effect of over 60% in size
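Parental KB-3-1 viability, qHTS format: 72 h compound exposure, 37 °C; CellTiter-Glo; media-only wells and DMSO plates as controls; concentration-effect fits on corrected data.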
TDP1 cell noCPT: qHTS for Inhibitors of human tyrosyl-DNA phosphodiesterase 1 (TDP1): qHTS in cells in absence of CPT. DT40 Tdp1-/- hTDP1 cells, no CPT, ATP luminescence, 48 h. Potency, µM (highest dose often 46.2 µM), actives largely listed as inhibitors. hit rate 15% among 420,000. AID 686978, 2013; note: nearly all actives have a fitted effect of over 55% in size
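No-CPT arm: Tdp1-/-;hTDP1 DT40 cells (400/well) plus compounds, incubated ≥48 hr at 37 °C. Readout CellTiter-Glo luminescence.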
HT1080-NT tox: kills 2HG-producing HT-1080-NT fibrosarcoma cells. Potency, µM (titrated, usually from 46.1 µM), most hits filed as cytotoxic. hit rate 1.6% among 360,000. HT-1080-NT fibrosarcoma viability, CellTiter-Glo ATP luminescence, 48 h;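 note: NT is the 2HG producing partner of a matched IDH1 knockdown line; nearly all actives have a fitted effect of over 55% in size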
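Read-out is CellTiter-Glo luminescence after 10 minutes at room temperature, following 48 hours' compound treatment of HT-1080-NT cells (750 cells/well, RPMI, 5% FBS, 37 degrees C).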
HT1080 IDH1KD tx: toxicity to HT-1080 IDH1 knockdown cells (counter line). Potency, µM (series often up to 46.1 µM), most hits filed as cytotoxic. hit rate 2% among 360,000. HT-1080 IDH1 knockdown viability, ATP luminescence, 48 h
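Using the IDH1-knockdown HT-1080 line run in the same batch and compound series as the NT line, viability after 48 h at 37 °C was determined by CellTiter-Glo luminescence and expressed as % activity.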
Each line names hits and unclear results; the compound was inactive in the other large screens. Sampled rows, rich in hits. Any-hit rate of the full collection: about 19%. Calls come from the whole dose curve; as a rule, active = well fitted curve in the direction sought with a large enough effect; inconclusive = small, poorly fitted or top-dose-only effect, or another doubt; inactive = no such curve, though single readings can be large; an effect the other way counts as inactive or inconclusive.

Cc1cc2cc(CCNC(=O)c3ccc(C)c([N+](=O)[O-])c3)c(=O)[nH]c2cc1C	KB-V1 MDR tox 6.51µM, TDP1 cell CPT inconclusive, TDP1 cell noCPT 13µM
CCOc1ccc(NC(=O)c2sc3nc(N4CCOCC4)c4c(c3c2N)CCCC4)cc1	TDP1 cell CPT inconclusive, TDP1 cell noCPT inconclusive
Cc1nc2ccccc2n1CCOc1ccc(F)cc1	KB-V1 MDR tox inconclusive, TDP1 cell CPT inconclusive, TDP1 cell noCPT 18µM
CC(=O)Nc1ccc(S(=O)(=O)N2CCC(N3CCN(Cc4ccc(C)cc4)C(=O)C3=O)CC2)cc1	none (no result: HT1080-NT tox, HT1080 IDH1KD tx)
Cc1onc(-c2ccccc2)c1C(=O)N/N=C/c1ccccc1OC(C)C	none
CCCCn1c(=O)c2oc3ccccc3c2n(CC(=O)Nc2cccc(Cl)c2)c1=O	none (no result: KB-V1 MDR tox, KB-3-1 tox, HT1080-NT tox, HT1080 IDH1KD tx)
Cc1cc(C(=O)NCc2cccc(Cl)c2)c2ccccc2n1	KB-V1 MDR tox inconclusive, TDP1 cell noCPT inconclusive
c1coc(CNc2ncnc3nc[nH]c23)c1	none
CC(C)CC(=O)Nc1ccc(C(=O)CN2C(=O)NC3(CCOc4ccccc43)C2=O)cc1 (centres undefined)	TDP1 cell CPT 18µM
CN(Cc1ccccc1)C(=O)c1ccccc1C(=O)OCC(=O)N(Cc1ccccc1)C(C)(C)C	KB-V1 MDR tox inconclusive, TDP1 cell CPT 23µM, KB-3-1 tox inconclusive, TDP1 cell noCPT 15µM
COc1ccc(C(NC(=O)C2CCN(CCOc3ccc(Cl)cc3)CC2)c2cccs2)cc1 (centres undefined)	TDP1 cell CPT inconclusive, TDP1 cell noCPT inconclusive, HT1080-NT tox 21µM, HT1080 IDH1KD tx inconclusive
O=C(Nc1ccc(S(=O)(=O)Nc2ccccc2)cc1)C1CC1	TDP1 cell CPT inconclusive, TDP1 cell noCPT inconclusive
CC(/C=N/NC(=O)c1cc(-c2ccccc2)nc2ccccc12)=C\c1ccco1	KB-V1 MDR tox 7.31µM, TDP1 cell CPT 2.31µM, KB-3-1 tox 4.11µM, TDP1 cell noCPT 0.731µM, HT1080-NT tox inconclusive, HT1080 IDH1KD tx inconclusive
COc1ccccc1CNS(=O)(=O)c1ccc(N2CCCCS2(=O)=O)cc1	TDP1 cell CPT inconclusive, TDP1 cell noCPT 23.1µM (no result: HT1080-NT tox, HT1080 IDH1KD tx)
COc1cc(CNCCSc2nnnn2C)ccc1OCc1ccccc1C	TDP1 cell CPT 16µM, TDP1 cell noCPT inconclusive (no result: HT1080-NT tox, HT1080 IDH1KD tx)
CN1CCN(C(c2ccccc2)c2sc3nc(-c4ccco4)nn3c2O)CC1 (centres undefined)	none (no result: KB-V1 MDR tox, KB-3-1 tox, HT1080-NT tox, HT1080 IDH1KD tx)
COc1ccc(C2CC(=O)c3cc(-c4nc(-c5cccc([N+](=O)[O-])c5)cs4)c(=O)n(-c4ccccc4N)c3C2)cc1 (centres undefined)	KB-V1 MDR tox inconclusive (no result: HT1080-NT tox, HT1080 IDH1KD tx)
CCN(CC)c1ccc(/C=N/NC(=O)c2cc(C)nc3ccccc23)cc1	TDP1 cell noCPT inconclusive, HT1080 IDH1KD tx inconclusive
O=C(CSc1nccn1Cc1ccco1)Nc1ccc(OC(F)(F)F)cc1	TDP1 cell CPT inconclusive (no result: KB-V1 MDR tox, KB-3-1 tox, HT1080-NT tox, HT1080 IDH1KD tx)
CC(C)n1nnnc1C1c2ccccc2C(=O)N1CCCn1ccnc1 (centres undefined)	none
CCCCCN1C(C(=O)c2ccccc2)=C(OC(=O)CC)c2ccccc2S1(=O)=O	TDP1 cell CPT 4.6µM, KB-3-1 tox inconclusive, TDP1 cell noCPT 5.2µM (no result: HT1080-NT tox, HT1080 IDH1KD tx)
Cc1ccc(C(=O)N2CCN(c3ccc([N+](=O)[O-])cc3-n3cccc3)CC2)cc1	TDP1 cell CPT inconclusive, KB-3-1 tox inconclusive, TDP1 cell noCPT 18.4µM
Cc1cc(C(=O)NCCc2ccc(Cl)cc2)c2ccccc2n1	KB-V1 MDR tox inconclusive, TDP1 cell noCPT inconclusive, HT1080 IDH1KD tx inconclusive
Cc1ccc(-n2c(=O)c3c4c(sc3n(CC(=O)C(C)(C)C)c2=O)CCCCC4)cc1C	TDP1 cell CPT inconclusive, TDP1 cell noCPT inconclusive (no result: HT1080-NT tox, HT1080 IDH1KD tx)
CCOc1ccccc1NC(=O)N1CCCC1C(=O)NCc1cccs1 (centres undefined)	TDP1 cell CPT inconclusive
C=C(C)C1CC=C(C)/C(=N/NC(=O)c2ccc(NC(=O)CC)cc2)C1 (centres undefined)	KB-V1 MDR tox 15µM
COc1cccc(-c2nnc(SCC(=O)N(C(C)C)C(C)C)o2)c1	KB-V1 MDR tox 18.4µM, TDP1 cell CPT inconclusive, TDP1 cell noCPT inconclusive
CCN(C(=O)CSc1nc2ccccc2c(=O)n1-c1cccc(C)c1)C1CCS(=O)(=O)C1 (centres undefined)	TDP1 cell CPT 16µM, KB-3-1 tox inconclusive, TDP1 cell noCPT inconclusive
CCOC(=O)c1cn(Cc2ccccc2)c(C(=O)OC(C)(C)C)c1O	KB-V1 MDR tox inconclusive, TDP1 cell CPT 23.1µM
O=C(COC(=O)c1c(Cl)cccc1Cl)NCC1CCCO1 (centres undefined)	none
Nc1c(C(=O)c2ccc(Cl)cc2)sc2c1c(=O)[nH]c(=O)n2-c1ccccc1	none
Cc1ccc(C)c(N2CCN(c3nc4ccccc4c(=O)n3-c3ccccc3)CC2)c1	TDP1 cell CPT 10.3µM, TDP1 cell noCPT 9.2µM (no result: KB-V1 MDR tox, KB-3-1 tox, HT1080-NT tox, HT1080 IDH1KD tx)
Cc1ccccc1C(=O)N1CCN(c2ccc([N+](=O)[O-])c(NCc3ccco3)c2)CC1	KB-V1 MDR tox inconclusive, TDP1 cell CPT inconclusive, TDP1 cell noCPT inconclusive
CCCS(=O)(=O)N1CCN(Cc2ccc3c(c2)c2ccccc2n3CC)CC1	TDP1 cell CPT 20.6µM, TDP1 cell noCPT inconclusive, HT1080-NT tox inconclusive, HT1080 IDH1KD tx inconclusive
Nc1c(C(=O)Nc2ccc(Cl)cc2)sc2nc(N3CCOCC3)c3c(c12)CCCC3	TDP1 cell CPT inconclusive, TDP1 cell noCPT 14.6µM
CCN(CC)S(=O)(=O)c1ccc(-c2nnc3sc4cccc(C)c4n23)cc1	TDP1 cell CPT 23µM, TDP1 cell noCPT inconclusive
CCOC(=O)c1cn(Cc2ccccc2)c2cc(C)nn2c1=O	none
Cc1cccc(C(=O)NCc2nc(-c3ccccc3NC(=O)C3CCCO3)oc2C)c1 (centres undefined)	none (no result: KB-V1 MDR tox, KB-3-1 tox, HT1080-NT tox, HT1080 IDH1KD tx)
O=[N+]([O-])c1ccc2c(c1N1CCCCC1)=NC1(CCCCC1)[N+]=2[O-]	TDP1 cell CPT 21µM, TDP1 cell noCPT 21µM
O=C1N[C@@H](Cc2c[nH]c3ccccc23)COC(=O)[C@H](Cc2ccc(F)cc2)C/C=C\C[C@@H]1CC(=O)N(CCO)Cc1ccccc1	TDP1 cell CPT inconclusive, KB-3-1 tox inconclusive, TDP1 cell noCPT inconclusive, HT1080-NT tox inconclusive, HT1080 IDH1KD tx inconclusive
